Only some compounds are listed: those with a hit (about 2.3% of all), similar ones and a draw of the others.
Nrf2 ARE act – qHTS of Nrf2 Activators. AID 624171, 2012. AREc32 ARE-luciferase reporter (MCF7-derived line), luminescence, 24 h. Potency, µM (series often up to 46.1 µM), for the others: at the highest dose activation, hits mostly activators. 410,000 tested, 0.31% active; also: potency is read from the fitted curve at half-maximal effect; % of control where 0% means no effect; nearly all actives have a fitted effect of over 65% in size
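Nrf2 activation is followed as ARE-luciferase induction in the AREc32 line after one day of compound treatment; luminescence is read with Steady-Glo.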
Nrf2 inh – Nrf2 qHTS screen for inhibitors; A549 ARE-Fluc reporter, luciferase luminescence, 18-24 h; AID 504444, 2011; Potency, µM (series often up to 46 µM), for inactives: top-dose activity change, negative = inhibition, usual class: inhibitors; 360,000 tested, 2.1% active; also: potency is read from the fitted curve at half-maximal effect; % is scaled to controls: 0 for no effect and ±100 for the full control effect; nearly all actives have a fitted effect of over 60% in size
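Reporter: ARE-Fluc in A549. Exposure: 18-24 h, 37 °C, 5% CO2, 5% FBS OPTI-MEM. Readouts: fluorescent cytotoxicity (CellTiter-Fluor), then luminescent Nrf2 signal after BugLite.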
IL-2 act – qHTS of IL-2 Activators. 360,000 tested, 0.065% active. activation, % (series mostly up to about 46 µM). IL-2 activation reporter assay, cell-based qHTS; stimulated with anti-CD3/CD4/CD28 beads; in transgenic mouse T cells; in the data active = activation above about 50%; inconclusive = mostly about 30% to 49%; also: 0% is about no effect
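Readout: EGFP and DsRed signals by fluorescent plate cytometry. Unstimulated transgenic mouse T cells received compound 60 min before antibody-bead stimulation, then incubated 18 h at 37 degrees C.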
A549 viability – Nrf2 qHTS screen for inhibitors: counterscreen for cytotoxicity; A549 ARE-Fluc cells, CellTiter-Fluor viability, 18-24 h; Potency, µM (titrated, usually from 46 µM), without a hit: top-dose activity change, negative = cytotoxicity, usual class: inhibitors; 390,000 tested, 0.16% active; also: potency is read from the fitted curve at half-maximal effect; % is scaled to controls: 0 for no effect and ±100 for the full control effect
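A549 ARE_Fluc cells in 5% FBS OPTI-MEM were exposed to compounds in concentration-response for 18-24 h at 37 deg C. Viability was read by CellTiter-Fluor fluorescence (Ex 405/Em 525) after 30 min, before the luciferase read.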
Numbers without * were called inactive; u = inconclusive; x = not tested or not shown; [ ] = remark or other dose. Unless noted, calls follow the shape of the dose curve; as a rule, active = well fitted curve in the direction sought with a large enough effect; inconclusive = small, poorly fitted or top-dose-only effect, or another doubt; inactive = no such curve, though single readings can be large; an effect the other way counts as inactive or inconclusive.

SMILES | Nrf2 ARE act | Nrf2 inh | IL-2 act | A549 viability
Clc1c(-c2ccccc2)nc2ccccn12 | 11.2µM* | u | -1.4 | -0.8%
CCCn1c2c(c(=N)c3c1CCC3)CCCC2 | -0.1% | u | -1.8 | 3.7%
COCc1ccc(C(=O)NC2CCCc3c2cnn3-c2ccc(C)c(C)c2)o1 (stereo not given) | -0.8% | 14.6µM* | -4.8 | -5.9%
Cc1nc(N2CCN(c3ccccn3)CC2)c2c(C)c(C(=O)Nc3ccccc3F)sc2n1 | -0.2% | 16.4µM* | -3.7 | -15.7%
COc1cc(Cl)c(C)cc1NC(=O)Cn1cnc2sc(C)c(S(=O)(=O)N3CCCCC3)c2c1=O | 6.1% | 13.7%[9.27 µM] | x | -15.1%
CC1(C)COC(/C=C/c2cccc([N+](=O)[O-])c2)=N1 | 12.6µM* | u | -1.1 | u
Oc1c(C=Nc2ccccc2)sc(=S)n1Cc1ccccc1 | 6.8% | u | 71.4* | -19.3%
Cc1cccc(Cn2c(=O)n(-c3ccccc3C)c(=O)c3c2c2cc(C)ccc2n3C)c1 | -0.2% | 28.5% | x | -1.5%
COc1ccc(-n2c(SCC#N)nnc2-c2ccc(NS(=O)(=O)c3ccc(C)cc3)cc2)cc1 | 1.9% | 10.3µM* | -0.4 | -17.7%
CC(=O)Nc1cc2oc3ccccc3c2cc1[N+](=O)[O-] | u | u | -0.8 | 2.5%
Cc1ccc(NC(=O)Cn2nnc(-c3ccccc3NC(=O)c3cccs3)n2)cc1 | -0.6% | u | -1.5 | u
CC(=O)c1cccc(NC(=O)Nc2ccc3c(c2)N(C)C(=O)CS3)c1 | 0.1% | 13µM* | 1.7 | -1.3%
COc1ccc(-[n+]2c(C)cc(/C=C3\Sc4ccccc4N3C)cc2C)cc1 | -1.6% | 0.231µM* | 25.2 | 9.2µM*
C=CCn1c(SCCOc2ccc(OC)cc2)nnc1C(C)NC(=O)Cc1ccc(OC)cc1 (stereo not given) | 0.5% | 23.1µM* | -1.6 | -12.1%
COc1ccc(C2Nc3ccccc3C(=O)N2Cc2ccccc2)cc1COc1ccc(C#N)cc1 (stereo not given) | x | -8.1% | x | 2.4%
CC(=O)Nc1ccc(NC(=O)c2ccc(CN3CCc4ccccc4C3)cc2)cc1 | -0.7% | -6.3% | -0.1 | -3.9%
CN(C)S(=O)(=O)c1cccc(NC(=O)c2cccc(NS(=O)(=O)c3ccccc3)c2)c1 | -0.6% | 14.6µM* | -3.0 | u
Cc1nnc(SCC(=O)N2CC(=O)Nc3ccccc32)s1 | -0.7% | 0.2% | -0.1 | 4.7%
CC(=O)c1ccccc1OCc1ccc(S(=O)(=O)Cc2ccccc2)cc1 | 2.8% | 20.6µM* | -0.1 | -5.3%
COc1cc(OC)cc(-c2cc3nc(C)c(CCC(=O)NCc4ccc(Cl)cc4)c(C)n3n2)c1 | -3.6% | 10.3µM* | x | 6.1%
Cc1cccc(C(=O)Nc2sc3c(c2C(=O)O)CCC3)c1 | -0.4% | u | 0.6 | u
Clc1ccc2c(N/N=C/c3ccccc3Br)ccnc2c1 | 5.2% | 10.3µM* | -0.2 | u
COC(=O)c1ccc(Cl)cc1NC(=O)N1CC=C(c2c[nH]c3ccccc23)CC1 | 11.6% | -22.2% | x | -1.9%
CCCCc1cc(=O)oc2cc(OCC(=O)Nc3ccccn3)ccc12 | 12.6µM* | -9.1% | 0.0 | -6.4%
Cc1cc(C(=O)CN2C(=O)C(=O)N(C3CCCC3)C2=O)c(C)n1CCc1ccccc1 | -0.6% | 18.4µM* | -4.8 | -5.2%
SMILES | Nrf2 ARE act | Nrf2 inh | IL-2 act | A549 viability
COc1ccc(CNC(=O)c2ccc3c(c2)nc2n3CCC(C)C2)c(OC)c1 (stereo not given) | 1.6% | x | x | -1.2%
CCCCNC(=S)Nc1cccc2cnccc12 | 3.7% | -21.7% | 0.1 | -5.4%
C/C(=N\NC(=O)C1COc2ccccc2O1)c1ccccn1 (stereo not given) | u | 9.2µM* | 0.8 | u
Cc1cccc(NC2=CC(c3cccc(Br)c3)N(c3cccc(C)c3)C2=O)c1 (stereo not given) | 3.5% | u | x | 1.7%
CCn1cc(S(=O)(=O)c2ccc(OC)cc2)c(=O)c2cc(F)c(N3CCC(C)CC3)cc21 | 0.1% | 16.4µM* | x | 0.2%
Cc1nc2c(-c3ccc(Cl)cc3)c(C)[nH]n2c(=O)c1Cc1ccccc1 | 3.2% | 14.6µM* | -0.5 | u
O=C1CCCC1C(=O)Nc1ccc2ccccc2c1 (stereo not given) | 3.8% | -0.7% | -1.6 | -3.7%
COc1ccc(CNC(=O)c2ccc3c(c2)nc2n3CCCCC2)c(OC)c1 | 4.8% | x | x | -4.6%
CC1CCc2c(sc(NC(=O)c3cc(-c4ccc(F)cc4)on3)c2C(N)=O)C1 (stereo not given) | -1.0% | 2.7% | x | -5.0%
Cc1oc(C)c2c(=O)cc(-c3ccc4c(c3)OCO4)cc(OC(=O)c3ccccc3Br)c12 | 5.0% | -14.7% | x | -21.4%
CCOC(=O)N1CCN(C(=O)c2ccc(SC)cc2OC)CC1 | -0.1% | 11.6µM* | -1.9 | 0.0%
CCc1noc(C)c1C(=O)Oc1ccc(N(C)S(=O)(=O)c2ccc(C)cc2)cc1 | 1.5% | u | -0.2 | -5.6%
Cc1cccc(S(=O)(=O)Nc2cccc3c2C(=O)c2ccccc2-3)c1 | 9.4% | 18.4µM* | 6.7 | -29.0%
c1c[nH]c(CNc2ncnc3ccc(-c4ccc5c(c4)OCO5)cc23)n1 | x | 6.0% | x | 8.2%
CCSc1nnc(NC(=O)C(C(F)(F)F)C(F)(F)F)s1 | u | -11.1% | -4.0 | 0.0%
Oc1ccc(N2CCN(c3ncnc4sc5c(c34)CCC5)CC2)cc1 | -0.5% | 14.6µM* | -0.8 | -10.7%
CC(C(=O)c1ccc(-c2ccccc2)cc1)[n+]1ccccc1 (stereo not given) | 2.3% | 7.31µM* | -2.5 | u
C=CC(=O)Nc1cccc(Nc2nc(N[C@H]3CC[C@H](N(C)C)CC3)nc3c2ncn3C(C)C)c1 | -2.8% | 0.581µM* | -0.6 | 2.59µM*
Cc1ccc(NC(=O)c2ccc(CNS(=O)(=O)c3ccc4c(c3)C(C)(C)C(=O)N4C)cc2)cc1F | 0.4% | 23.1µM* | x | -18.9%
COC(=O)c1cc(CSc2nc3ccccc3c(=O)n2C)oc1C | 2.9% | 18.4µM* | -0.1 | 5.0%
Cc1nc(-c2cccc(NC(=O)c3ccc(-n4cccn4)cc3)c2)cs1 | 0.7% | 14.6µM* | -0.1 | -6.8%
Cn1cncc1CNc1ncnc2ccc(-c3ccc4c(c3)OCO4)cc12 | x | 6.5% | x | 13.3%
Cc1ccccc1C(=O)/C(C#N)=N/Nc1c(C)n(C)n(-c2ccccc2)c1=O | -0.1% | 8.2µM* | 0.5 | 18.4µM*
Cc1cc2c(s1)c1cnn(Cc3c(F)ccc(F)c3Cl)c(=O)c1n2C | x | 5.2% | x | -3.6%
COc1cc2c(=O)c(C(=O)c3ccc(C)c(C)c3)cn(Cc3ccccc3F)c2cc1OC | -3.5% | u | x | 20.6µM*
COc1cccc(-c2csc(N3CCN(C(=S)Nc4cccc(Cl)c4)CC3)n2)c1 | 5.0% | 18.4µM* | -1.7 | -7.7%
O=[S+]([O-])([O-])c1ccc2c(c1)cc([S+](=O)([O-])[O-])c1nn(-c3ccc(/C=C/c4ccc(-n5nc6c([S+](=O)([O-])[O-])cc7cc([S+](=O)([O-])[O-])ccc7c6n5)cc4[S+](=O)([O-])[O-])c([S+](=O)([O-])[O-])c3)nc12 | x | 0.0% | x | 8.5%

Compound activity as filed in PubChem BioAssay.
